In PubChem BioAssay (Tox21):
Results filed as inconclusive are left out. Active and inactive are the calls of the source. Unless noted, calls follow the shape of the full dose curve.

How the values were obtained:
[1] = Nuclear factor erythroid 2-related factor 2/antioxidant responsive element (Nrf2/ARE) small molecule agonists: qHTS cell viability counter screen in human keratinocytes (AID 1919968; active = well fitted curve in the direction sought with a large enough effect in the repeat runs; an effect the other way counts as inactive or inconclusive; also: nearly all actives have a fitted effect of over 55% in size)
Outline: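 Seed 1,500 KeratinoSens cells per well, then incubate 5 h at 37 C/5% CO2. Add compounds in DMSO and incubate 23 h. Add CellTiter-Fluor, wait 1 h and read fluorescence.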

[2] = Nuclear factor erythroid 2-related factor 2/antioxidant responsive element (Nrf2/ARE) small molecule agonists: luciferase reporter gene qHTS assay in human keratinocytes (AID 1919969); also: nearly all actives have a fitted effect of over 35% in size
[3] = molecular target: Gonadotropin-releasing hormone receptor (Homo sapiens) (UniProt P30968); experiment: Human gonadotropin-releasing hormone receptor (GnRHR) small molecule agonists, calcium flux assay in GnRHR-HEK293 cells (AID 1920063); also: nearly all actives have a fitted effect of over 35% in size
Outline: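 Cells: HEK293 stably expressing human GnRHR. Steps: overnight (18 h) culture, 1 h calcium dye loading at 37 C, compound addition, kinetic fluorescence read at 480/540 nm. Each compound tested at 15 concentrations in triplicate.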

[4] = molecular target: KiSS-1 receptor (Homo sapiens) (UniProt Q969F8); experiment: Human kisspeptin (KISS1R) small molecule agonists, calcium flux assay in KISS1R-HEK293 cells (AID 1920064; active = well fitted curve in the direction sought with a large enough effect in the repeat runs; an effect the other way counts as inactive or inconclusive)
Outline: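 Cells plated and incubated 18 h; dye added, 1 h at 37 C; compounds in DMSO pinned in; signal read at 480/540 nm every second for 3 min. Each compound tested at 15 concentrations in triplicate.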

[5] = G protein-coupled receptor (GPCR) small molecule agonists, calcium flux assay: HEK293 wild type cell line counter screen (AID 1920065)
Outline: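 Counter-screen of the Tox21 10K library for non-specific calcium release: dye-loaded cells received compounds in DMSO and were monitored by kinetic fluorescence (480/540 nm, 3 min). Fifteen concentrations, run in triplicate.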

[6] = p53 small molecule agonists, cell-based qHTS assay with human liver microsomes (AID 1963577);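 also: p53 response element beta-lactamase reporter cells with liver microsomes plus NADPH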
Outline: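 Reporter activation was measured by LiveBLAzer fluorescence intensity in p53RE-bla cells, which had been exposed to compounds for 16 h at 37 C alongside 0.5 mg/mL human liver microsomes and 0.5 mg/mL NADPH (final concentrations).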

[7] = p53 small molecule agonists, cell-based qHTS assay with rat liver microsomes (AID 1963578)
Outline: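 Compound in DMSO added to p53RE-bla cells 5 h post-plating; rat microsomes/NADPH 0.5 mg/mL final; 16 h, 37 C; LiveBLAzer 2 h RT.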

[8] = p53 small molecule agonists, cell-based qHTS assay with human liver microsomes: qHTS cell viability counter screen (AID 1963579); also: nearly all actives have a fitted effect of over 45% in size
Outline: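 HLM-supplemented (0.5 mg/mL final) and NADPH-supplemented (0.5 mg/mL final) p53RE-bla cultures, 4,000 cells per well, were dosed with compounds in DMSO for 16 h at 37 C; luminescent ATP detection (CellTiter-Glo, 30 min, room temperature) quantified surviving cells.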

[9] = p53 small molecule agonists, cell-based qHTS assay with rat liver microsomes: qHTS cell viability counter screen (AID 1963580); also: nearly all actives have a fitted effect of over 45% in size
Outline: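 Viability is assessed in parallel with the p53 reporter read: HCT-116 p53RE-bla cells receive compounds plus rat microsomes and NADPH (0.5 mg/mL final apiece), incubate 16 h at 37 C, and then CellTiter-Glo luminescence is recorded.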

[10] = p53 small molecule agonists, cell-based qHTS assay: qHTS cell viability counter screen (AID 1963581); also: nearly all actives have a fitted effect of over 45% in size
Outline: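 Cells: HCT-116 with p53 response element-driven beta-lactamase. Treatment: 16 h, 37 C, compounds in DMSO. Read: CellTiter-Glo luminescence after 30 min RT.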

[11] = p53 small molecule agonists, cell-based qHTS assay (AID 1963582; active = well fitted activation curve with a large enough effect in the signal ratio in the repeat runs, not every such curve was filed as active; the % refers to the signal ratio)
Outline: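 Quantitative HTS in p53RE-bla cells: after a 5 h settling period, compounds delivered in DMSO were left on cells for 16 h at 37 C, and reporter induction was measured as fluorescence following 2 h substrate loading.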

[12] = cAMP Responsive Elements (CRE) small molecule agonists, cell-based qHTS assay (AID 1963590)
Outline: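 Agonist mode qHTS in CRE-bla HEK 293T cells: compounds dosed from DMSO for 3 h at 37 C/5% CO2, followed by LiveBLAzer B/G FRET substrate for 2 h at room temperature.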

[13] = cAMP Responsive Elements (CRE) small molecule antagonists, cell-based qHTS assay (AID 1963591; active = well fitted inhibition curve with a large enough effect in the signal ratio in the repeat runs, not every such curve was filed as active; the % refers to the signal ratio)
Outline: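 Antagonist mode: test compounds are co-incubated with the adenylyl cyclase activator NKH477 (0.25 uM final) on CRE-bla HEK293T cells for 3 h at 37 °C, followed by LiveBLAzer substrate loading.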

[14] = molecular target: Beta-2 adrenergic receptor (Homo sapiens) (UniProt P07550); experiment: Adrenergic beta2 receptor (ADRB2) small molecule antagonists, cell-based qHTS assay (AID 1963592); also: series mostly up to about 92 µM; nearly all actives have a fitted effect of over 50% in size
Outline: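 Cells (CHO, stable ADRB2 overexpression) incubated 18-20hr at 37C; compounds added from DMSO; agonist mix (1nM isoproterenol, 100uM IBMX, 25uM Ro-20-1724) added; 0.5hr RT; d2-cAMP and anti-cAMP-cryptate added; 1hr RT; 665/615 nm read.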

[15] = molecular target: Beta-2 adrenergic receptor (Homo sapiens) (UniProt P07550); experiment: Adrenergic beta2 receptor (ADRB2) small molecule agonists, cell-based qHTS assay (AID 1963593);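 also: CHO cells stably overexpressing human ADRB2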
Outline: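 CHO cells stably over-expressing ADRB2 were plated overnight at 37C, then dosed with compounds plus a stimulation mix containing 100uM IBMX and 25uM Ro-20-1724 for 0.5hr at room temperature. cAMP was measured by HTRF competition, 1hr.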

[16] = molecular target: D(2) dopamine receptor (Homo sapiens) (UniProt P14416); experiment: Dopamine D2 receptor (DRD2) small molecule antagonists, cell-based qHTS assay (AID 1963595; active = well fitted inhibition curve with a large enough effect in the signal ratio in the repeat runs, with a control signal flat; the % refers to the signal ratio)
Outline: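 Antagonist mode in DRD2-HEK293 cells: after compound addition with 0.1 mM Ro20-1724, cells received quinpirole (12 nM) and NKH477 (200 nM) for 30 min at room temperature; HTRF cAMP read after 1 h detection.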

[17] = molecular target: D(2) dopamine receptor (Homo sapiens) (UniProt P14416); experiment: Dopamine D2 receptor (DRD2) small molecule agonists, cell-based qHTS assay (AID 1963594); also: nearly all actives have a fitted effect of over 35% in size
Outline: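 HEK293 cells stably expressing human DRD2, pre-treated with PDE inhibitor Ro20-1724 (0.1 mM final) and compound 10 min at room temperature, then stimulated with NKH477 (200nM […]) for 30 min. cAMP read by HTRF (665/620 nm).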

[18] = molecular target: Muscarinic acetylcholine receptor M1 (Homo sapiens) (UniProt P11229); experiment: Cholinergic receptor muscarinic 1 (CHRM1) small molecule antagonists, cell-based qHTS assay (AID 1963588); also: nearly all actives have a fitted effect of over 40% in size
Outline: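 CHRM1-CHO calcium-flux assay, antagonist mode. Cells were seeded 18 h, dye-loaded 1 h at 37 C and given compound for 5 min at RT, then acetylcholine was added at 50nM. FDSS fluorescence was read 3 min; 15 concentrations, three runs.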

[19] = molecular target: Muscarinic acetylcholine receptor M1 (Homo sapiens) (UniProt P11229); experiment: Cholinergic receptor muscarinic 1 (CHRM1) small molecule agonists, cell-based qHTS assay (AID 1963589); also: nearly all actives have a fitted effect of over 35% in size
Outline: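 Agonist-mode qHTS in CHO cells stably carrying human muscarinic M1. Intracellular calcium is tracked by fluorescence every second after compound transfer; each compound runs at 15 concentrations in three independent runs.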

Measured: Potency

Sequence of Beta-2 adrenergic receptor (Homo sapiens) (P07550 whole entry, looked up): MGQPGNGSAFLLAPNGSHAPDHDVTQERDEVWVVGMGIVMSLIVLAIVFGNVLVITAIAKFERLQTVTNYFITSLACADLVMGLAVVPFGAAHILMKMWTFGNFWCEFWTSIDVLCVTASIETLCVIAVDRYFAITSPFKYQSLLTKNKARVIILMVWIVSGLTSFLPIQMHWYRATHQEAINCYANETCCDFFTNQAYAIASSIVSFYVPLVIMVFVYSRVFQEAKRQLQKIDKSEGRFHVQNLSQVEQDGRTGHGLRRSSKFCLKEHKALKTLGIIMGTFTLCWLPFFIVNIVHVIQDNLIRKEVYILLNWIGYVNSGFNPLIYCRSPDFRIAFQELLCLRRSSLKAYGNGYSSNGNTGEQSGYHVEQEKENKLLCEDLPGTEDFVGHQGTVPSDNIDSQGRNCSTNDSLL
Sequence of D(2) dopamine receptor (Homo sapiens) (P14416 whole entry, looked up): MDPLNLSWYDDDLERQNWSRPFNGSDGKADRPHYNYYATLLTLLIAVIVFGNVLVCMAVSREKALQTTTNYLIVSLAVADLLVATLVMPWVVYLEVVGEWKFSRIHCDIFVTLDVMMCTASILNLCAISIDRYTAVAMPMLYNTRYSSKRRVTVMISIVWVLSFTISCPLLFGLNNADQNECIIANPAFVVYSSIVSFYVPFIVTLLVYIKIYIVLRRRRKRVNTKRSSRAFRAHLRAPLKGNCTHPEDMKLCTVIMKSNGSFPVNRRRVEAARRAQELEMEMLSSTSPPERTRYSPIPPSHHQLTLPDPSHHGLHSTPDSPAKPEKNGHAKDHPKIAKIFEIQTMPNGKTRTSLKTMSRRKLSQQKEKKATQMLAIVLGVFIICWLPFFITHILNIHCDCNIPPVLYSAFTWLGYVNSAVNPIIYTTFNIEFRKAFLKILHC
Sequence of Gonadotropin-releasing hormone receptor (Homo sapiens) (P30968 whole entry, looked up): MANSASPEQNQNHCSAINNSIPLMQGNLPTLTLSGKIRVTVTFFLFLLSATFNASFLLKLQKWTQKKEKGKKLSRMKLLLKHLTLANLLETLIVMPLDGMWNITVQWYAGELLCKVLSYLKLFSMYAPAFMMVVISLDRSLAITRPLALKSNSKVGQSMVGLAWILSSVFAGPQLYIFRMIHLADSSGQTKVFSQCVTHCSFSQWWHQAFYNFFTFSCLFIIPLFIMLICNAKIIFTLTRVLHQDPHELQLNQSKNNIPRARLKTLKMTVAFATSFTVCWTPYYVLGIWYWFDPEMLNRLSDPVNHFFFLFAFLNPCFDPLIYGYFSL
Sequence of KiSS-1 receptor (Homo sapiens) (Q969F8 whole entry, looked up): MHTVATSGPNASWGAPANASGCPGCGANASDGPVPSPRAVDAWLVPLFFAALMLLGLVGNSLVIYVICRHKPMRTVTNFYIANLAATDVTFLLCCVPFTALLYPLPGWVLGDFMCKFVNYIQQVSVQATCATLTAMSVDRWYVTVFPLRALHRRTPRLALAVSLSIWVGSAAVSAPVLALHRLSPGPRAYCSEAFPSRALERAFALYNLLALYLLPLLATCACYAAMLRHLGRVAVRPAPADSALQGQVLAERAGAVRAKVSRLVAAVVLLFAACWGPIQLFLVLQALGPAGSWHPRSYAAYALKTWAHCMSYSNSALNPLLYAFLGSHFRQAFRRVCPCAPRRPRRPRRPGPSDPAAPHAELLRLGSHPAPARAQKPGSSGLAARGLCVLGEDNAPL
Sequence of Muscarinic acetylcholine receptor M1 (Homo sapiens) (P11229 whole entry, looked up): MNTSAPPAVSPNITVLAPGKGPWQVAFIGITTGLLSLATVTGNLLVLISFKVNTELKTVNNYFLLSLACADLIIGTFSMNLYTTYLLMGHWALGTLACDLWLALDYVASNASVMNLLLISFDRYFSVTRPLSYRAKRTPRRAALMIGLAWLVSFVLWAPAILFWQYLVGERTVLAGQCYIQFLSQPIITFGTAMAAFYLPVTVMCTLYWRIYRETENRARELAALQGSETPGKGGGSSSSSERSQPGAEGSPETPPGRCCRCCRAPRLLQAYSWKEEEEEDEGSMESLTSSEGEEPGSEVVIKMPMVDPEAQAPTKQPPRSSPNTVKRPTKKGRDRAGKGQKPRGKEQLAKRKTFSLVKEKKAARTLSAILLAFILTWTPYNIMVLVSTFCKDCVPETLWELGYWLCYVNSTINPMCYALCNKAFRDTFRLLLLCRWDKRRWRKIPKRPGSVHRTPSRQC

Cc1ccccc1N1CCN(CCc2nnc3n2CCCC3)CC1
not listed: [17] | [18] | [19]
inactive: all other assays above

Nc1ccc(S(=O)(=O)NC(=O)c2ccccc2)cc1
not listed: [15] | [18] | [19]
inactive: all other assays above

c1ccc([C@H]2CN3CCSC3=N2)cc1
not listed: [15] | [17] | [18] | [19]
inactive: all other assays above

NS(=O)(=O)c1cc2c(cc1Cl)NC(C(Cl)Cl)NS2(=O)=O (configuration not stated)
not listed: [15] | [18] | [19]
inactive: all other assays above

CC(C)NNC(=O)c1ccncc1
not listed: [18] | [19]
inactive: all other assays above

C[N+](C)(C)CCOC(=O)CCC(=O)OCC[N+](C)(C)C
not listed: [15] | [18] | [19]
inactive: all other assays above

Cc1cccc(C)c1NC(=O)CN1CCCC1
not listed: [12] | [15] | [17]
inactive: all other assays above
